The AC50 is the concentration at which the activity in the assay is half-maximal.

Results filed as inconclusive are left out. The source made the active and inactive calls. The calls were made as follows: active = hit-call score of the fitted dose curve at least 0.9, where 1 is the maximum; inconclusive = response in the unintended direction; inactive = score below 0.9.

In this test the test system is Japanese medaka Peroxisome Proliferator-activated Receptor alpha (PPARa), gene 100304458. The experiment in a line: ATG_jmPPARa_EcoTox2: Attagene TRANS-FACTORIAL EcoTox-2 HepG2 Assay for Japanese medaka Peroxisome Proliferator-activated Receptor alpha (PPARa). On the procedure:
ATG_EcoTox2 is a cell-based, multiplexed assay created by modifying the existing Attagene TRANS-FACTORIAL system to include a panel of nuclear receptors from some or all the following species: human (Homo sapiens), african clawed frog (Xenopus laevis), rainbow trout (Oncorhynchus mykiss), japanese medaka (Oryzias latipes), and zebrafish (Danio rerio). The ECOTOX2-FACTORIAL format uses HepG2, a human liver cell line, with measurements taken at 24 hours after chemical dosing in a 24-well plate. ATG_jmPPARa_EcoTox2 is one of 29 assay components calculated in the ATG_EcoTox2 assay. It is designed to make measurements of mRNA induction, a form of inducible reporter, as detected with fluorescence intensity signals by Reverse transcription polymerase chain reaction (RT-PCR) and Capillary electrophoresis technology.The assay endpoint ATG_jmPPARa_EcoTox2 was analyzed in the positive analysis fitting direction relative to DMSO as the negative control and baseline of activity. Using a type of inducible reporter, measures of mRNA for gain-of-signal activity can be used to understand the reporter gene at the transcription factor-level as they relate to the gene PPARa. Furthermore, this assay endpoint can be referred to as a […], because this assay has produced multiple assay endpoints where this one serves a reporter gene function. To generalize the intended target to other relatable targets, this assay endpoint is annotated to the nuclear receptor intended target family, where the subfamily is non-steroidal.
Human liver HepG2 cells are transiently transfected with multiple reporter transcription units (MRTUs) in 6-well plates using FuGene 6 reagent (Roche; 3 ml FuGene/1 mg DNA). The MRTU constructs are regulated by a cis-regulating element (promoter). Each RTU expresses a GAL4-UAS that regulates the transcription of a nearby target reporter gene sequence. A major difference between the CIS and TRANS system is that in CIS activities of endogenous TFs are measured, whereas the TRANS assay evaluates changes in activities of exogenous, chimeric NR-Gal4 proteins. […] At the end of 24 hour incubation, total RNA was isolated using TriZol reagent (Invitrogen). The isolated RNA is then reverse-transcribed using oligo(dT) primer and Mo-MLV reverse transcriptase (Invitrogen) with DNAse I (Ambion) treatment for 30 min. The one-tenth of the produced cDNA was amplified by PCR using Taq DNA polymerase (Invitrogen) and two reporter sequence-specific primers. The PCR products were fluorescently labeled by primer extension with 6-arboxyfluorescein (6-FAM) 5'-labeled reporter sequence-specific primer (2 min at 95 C, 20 s at 68 C and 10 min at 72 C) and these products were digested with 5U of HpaI (New England Biolabs) for 2h at 37 C. The fragments were purified using Qiaquick PCR columns (Qiagen), analyzed on an ABI 3130xL genetic analyzer (Applied Biosystems) with peak positions identified by using a set of X-rhodamine (ROX)-labeled MapMarker1000 molecular weight standards (BioVentures). The raw capillary electrophoresis data was processed using Attagraph software (Attagene).
For the molecule `C=C(c1ccc(C(=O)O)cc1)c1cc2c(cc1C)C(C)(C)CCC2(C)C`, the molecule was classed as inactive.

`CC(C)(Oc1ccc(Cl)cc1)C(=O)O`: the molecule was classed as inactive. Regarding `Cc1nc(-c2ccc(C(F)(F)F)cc2)sc1C(=O)NCc1ccc(OC(C)(C)C(=O)O)cc1`, the AC50 was 0.0807 µM (active). Turning to `CC(C)(Oc1ccc(CCNC(=O)c2ccc(Cl)cc2)cc1)C(=O)O`, the AC50 was 45.9 µM (active).

`Cc1ccc(C)c(OCCCC(C)(C)C(=O)O)c1`: the call was inactive. As to `CC(C)(Oc1ccc(C2CC2(Cl)Cl)cc1)C(=O)O` (stereo unspecified), the AC50 was 58.5 µM (active).

As to `C[C@@H]1C[C@H]2[C@@H]3CCC4=CC(=O)C=C[C@]4(C)[C@@]3(F)[C@@H](O)C[C@]2(C)[C@@]1(O)C(=O)COP(=O)(O)O`, the result was inactive.

`CN(CCOc1ccc(CC2SC(=O)NC2=O)cc1)c1ccccn1` (stereo unspecified): the call was inactive. As to `Cc1cccc(Nc2cc(Cl)nc(SCC(=O)O)n2)c1C`, the AC50 was 63.8 µM (active).

Consider `CC(C)OC(=O)C(C)(C)Oc1ccc(C(=O)c2ccc(Cl)cc2)cc1`, for which the outcome was inactive. For the molecule `C[C@]12C=CC(=O)C=C1CC[C@@H]1[C@@H]2C(=O)C[C@@]2(C)[C@H]1CC[C@]2(O)C(=O)CO`, the outcome was inactive.
